Assay outcomes (PubChem)
FLuc counter – qHTS profiling assay for firefly luciferase inhibitor/activator using purifed enzyme and Km concentrations of substrates (counterscreen for miR-21 project) | Luciferin 4-monooxygenase (Photinus pyralis), P08659 | purified FLuc, Km substrates, luminescence inhibition | Potency, µM (top dose mostly 57.5 µM), for the others: at the top dose activity change, negative = inhibition, most hits filed as inhibitors | 360,000 tested, 6.9% active | AID 588342, 2011;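 further: plate controls were vehicle for no effect and reference inhibitor for full effect; nearly all actives have a fitted effect of over 55% in size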
Target sequence (P08659 whole entry, looked up): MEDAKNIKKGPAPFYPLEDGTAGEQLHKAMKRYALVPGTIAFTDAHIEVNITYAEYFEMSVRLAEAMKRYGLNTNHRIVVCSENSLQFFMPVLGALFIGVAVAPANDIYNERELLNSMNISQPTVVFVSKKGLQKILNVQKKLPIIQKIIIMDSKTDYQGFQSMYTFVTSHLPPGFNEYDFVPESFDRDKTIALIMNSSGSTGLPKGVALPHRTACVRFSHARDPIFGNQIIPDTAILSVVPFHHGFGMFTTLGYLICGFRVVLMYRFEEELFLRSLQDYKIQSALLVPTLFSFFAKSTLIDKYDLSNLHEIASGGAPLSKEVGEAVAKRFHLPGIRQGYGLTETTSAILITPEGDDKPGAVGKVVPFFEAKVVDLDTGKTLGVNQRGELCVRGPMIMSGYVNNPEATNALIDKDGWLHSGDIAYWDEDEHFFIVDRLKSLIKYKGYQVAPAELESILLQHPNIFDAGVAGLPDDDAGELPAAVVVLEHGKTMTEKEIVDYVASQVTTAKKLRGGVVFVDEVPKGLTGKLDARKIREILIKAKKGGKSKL
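Purified P. pyralis luciferase (10nM final) with 10uM D-luciferin and 10uM ATP (Km levels) in 50mM Tris acetate pH 7.5, 10mM Mg acetate, 0.01% Tween-20, 0.05% BSA; qHTS 6-point titration, ~60 µM downward; luminescence read.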
Luc counter – Counterscreen for Luciferase (Kinase-Glo TM) Inhibition; Luciferin 4-monooxygenase (Photuris pensylvanica), Q27757; Kinase-Glo luciferase, ATP luminescence, 8 min; Potency, µM (highest dose often 38.3 µM), for the others: top-dose activity change, negative = inhibition, usual class: inhibitors; 200,000 tested, 0.28% active; further: on the % scale 0 is the no-effect control and ±100 the full control effect; nearly all actives have a fitted effect of over 60% in size
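Recombinant Kinase-Glo luciferase, 10 uM ATP (linear range), luciferin; imidazole pH 7.2 / KCl / MgCl2 / Tween / BSA buffer; 8 min RT; luminescence.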
Rab9 promoter act – qHTS Assay for Rab9 Promoter Activators. 320,000 tested, 2.8% active. Potency, µM (doses to about 9.22 µM), inactives show at the highest dose activation, negative = inhibition, hits mostly activators. Huh7 Rab9 promoter-luciferase reporter, luminescence, 24 h. AID 485297, 2010; further: % of control where 0% means no effect; nearly all actives have a fitted effect of over 60% in size
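Huh7 cells stably carrying Rab9 promoter–luciferase reporter, plated 1500 cells/well, compound added after 2 h and incubated 24 h at 37 °C; luciferase luminescence then read after 10 min with detection reagent.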
NPC1 promoter act – qHTS Assay for NPC1 Promoter Activators; 320,000 tested, 2.4% active; Potency, µM (doses to about 9.22 µM), for inactives: at the top dose activation, actives largely listed as activators; Huh7 NPC1 promoter luciferase reporter, 24 h; further: % of control where 0% means no effect; nearly all actives have a fitted effect of over 60% in size
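Huh7 cells stably carrying NPC1 promoter–luciferase, plated in Opti-MEM with 10% FBS for 2 h, were exposed to compound in DMSO for 24 h at 37 °C; luciferase reagent was added for 10 min and luminescence read.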
SMN2 splice up – qHTS Assay for Enhancers of SMN2 Splice Variant Expression; 210,000 tested, 2.8% active; HEK293 SMN2-luciferase splicing reporter, luminescence, 30-36 h; AID 1458, 2008; Potency, µM (titrated, usually from 46.1 µM), for inactives: top-dose activity change, positive = activation, hits mostly activators; further: % of control where 0% means no effect; nearly all actives have a fitted effect of over 55% in size
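HEK293 cells carry an SMN2 minigene-luciferase reporter in which exon 7 inclusion puts luciferase in frame. Cells were seeded at 2000 cells/well, attached for 10-12 hours, then exposed to compounds for 30-36 hours at 37C before ONE-Glo luminescence.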
* hit, by the source's call; ? = inconclusive; . = not tested or not shown; [ ] = another dose, or the depositor's remark. Rows were chosen to be rich in hits. Some 7.3% of all compounds tested hit in one or more screens of this group. The call rests on the fitted dose curve; in most records, active means well fitted curve in the direction sought with a large enough effect; inconclusive means small, poorly fitted or top-dose-only effect, or another doubt; inactive means no such curve, though single readings can be large; an effect the other way counts as inactive or inconclusive. Potency means the concentration at half of the fitted maximal effect.

SMILES	FLuc counter	Luc counter	Rab9 promoter act	NPC1 promoter act	SMN2 splice up
CCOc1ccc(/C=C2/SC(=O)NC2=S)cc1	16.9µM*	0.7%	?	25.4%	?
O=C(CCCc1ccccc1)NC12CC3CC(CC(C3)C1)C2	9.53µM*	.	2.24µM*	3.16µM*	.
CCOC(=O)/C(C#N)=C/Nc1ccccc1OC	6.75µM*	-5.4%	2.24µM*	3.16µM*	?
CC(=O)Nc1ccc2nc(-c3ccc(Br)o3)[nH]c2c1	3.79µM*	-22.1%	3.55µM*	?	?
COc1ccc(NC(=O)c2ccccc2SC)c(OC)c1	-13.3%	1.2%	-5.7%	-6.4%	-1.2%
CCOc1cc(/C=C/c2cc(C(=O)O)c3ccccc3n2)ccc1OC	1.35µM*	0.1%	?	?	22.4µM*
O=C1CCCC/C1=N\Nc1ccc(C2CCCCC2)cc1	1.69µM*	.	?	24.8%	.
C/C(=N\OC(=O)NC1CCCCC1)c1sc(-c2ccccc2)nc1C	?	-3.7%	-6.6%	9.1%	-54.7%
O=C(CSc1nccn1Cc1ccccc1)Nc1ccc2c(c1)OCCO2	13.5µM*	.	.	.	.
Cc1cc(C)c2oc(-c3ccc(C)c(NC(=O)/C=C/c4ccco4)c3)nc2c1	21.3µM*	.	.	.	-8.6%
CC(=O)Nc1nc2ccc(NC(=O)c3ccco3)cc2s1	?	-5.7%	?	21.3%	28.2%
CCC(=O)Nc1ccc2c(c1)ncn2-c1ccccc1	15.1µM*	-1.1%	?	?	?
O=C(NCCCn1ccnc1)c1cn(-c2ccccc2)nc1-c1ccc(F)cc1	10.7µM*	-2.8%	8.7%	8.7%	12.1%
Nc1ccc(N(S(=O)(=O)c2ccccc2)S(=O)(=O)c2ccccc2)c(Cl)c1	.	-2.8%[7.66 µM]	.	.	0.0%[9.22 µM]
Cc1cc(C(=O)N/N=C/c2sccc2C)no1	?	-1.4%	9.3%	6.2%	?
Cc1c(C(=O)Nc2ccccc2)sc2nc(-c3cc4cc(Cl)ccc4oc3=O)[nH]c(=O)c12	-18.8%	.	.	.	.
COc1ccc(S(=O)(=O)N(CC(=O)Nc2cccnc2)c2ccc(Cl)cc2)cc1	-14.8%	.	.	.	-16.6%
CCOc1ccccc1CNC(=O)c1cccc(NC(=O)c2nsc3ccccc23)c1	6.01µM*	.	.	.	.
CN(CC(=O)Nc1ccc(F)c(F)c1)S(=O)(=O)c1cccs1	5.7%	.	-0.6%	-2.0%	.
Cc1cccc(-n2c(-c3ccccc3)cn3c4c(=O)[nH]c(=O)n(C)c4nc23)c1	3.7%	.	.	.	?
Cc1ccccc1OCc1nc2c3cnn(C)c3ncn2n1	?	-8.4%	2.82µM*	3.98µM*	?
C/C(=N\NC(=O)c1ccc(F)cc1)c1cccc(NC(=O)c2ccco2)c1	4.78µM*	0.2%	29.9%	20.4%	2.8%
COC(=O)Cc1ccc(NC(=S)N2CCC(Cc3ccccc3)CC2)cc1	4.78µM*	.	8.2%	0.7%	.
CC(=O)Nc1nc(-c2ccc3c(c2)OCO3)cs1	9.53µM*	.	2.24µM*	3.55µM*	.
Cc1ccc2c(c1)c1c(c(=O)n(Cc3ccccc3)c(=O)n1CC(=O)Nc1ccccc1C)n2C	-4.8%	.	.	.	.
SMILES	FLuc counter	Luc counter	Rab9 promoter act	NPC1 promoter act	SMN2 splice up
CCOC(=O)CCc1c(C)c2ccc(OCc3ccc([N+](=O)[O-])cc3)cc2oc1=O	4.4%	9.0%	1.1%	3.1%	-4.8%
CCOc1ccccc1NC(=O)N(Cc1ccc(F)cc1)C1CCN(CC)CC1	0.4%	.	.	.	.
Cc1cc(C)nc(NC(=O)c2ccc([N+](=O)[O-])o2)n1	5.8%	-3.7%	3.4%	-0.2%	1.8%
CCc1cccc(NC(=O)CCc2c(C)nc3c(-c4ccccc4)c(C)nn3c2C)c1	?	.	.	.	5.3%
O=C(Nc1cc(Cl)cc(Cl)c1)c1ccc(F)c(S(=O)(=O)NC2CCCC2)c1	2.6%	.	.	.	.
COc1cccc(C(=O)Nc2cc3c(cc2Cl)OCCCO3)c1	3.01µM*	-6.0%	1.78µM*	3.16µM*	10µM*
Cc1c(-c2nc(-c3ccc4c(c3)OCO4)no2)nnn1-c1ccc(C(C)C)cc1	2.4%	.	.	.	.
COc1ccc(-c2nc3cccc(C)n3c2NCc2ccco2)cc1OC	9.53µM*	2.5%	4.1%	5.9%	21.2%
COc1ccc2cnoc(=O)c2c1OC	.	-0.8%	.	.	-10.4%
NC(=O)C1CCCN(C(=O)CCc2nnc(C3(c4ccc(Cl)cc4)CCC3)o2)C1 (stereo not drawn)	3.6%	.	4.0%	-2.4%	.
Cc1cc2nc(/C=C/c3cccnc3)[nH]c2cc1C	2.39µM*	.	?	?	.
O=C(Nc1cccc(-c2nc3cc(Cl)ccc3o2)c1)c1cc([N+](=O)[O-])ccc1N1CCOCC1	-14.6%	.	.	.	-3.1%
C=CCn1c(-c2ccccc2)nc2nc3ccccc3nc21	16.9µM*	5.9%	4.2%	11.8%	4.2%
CN(Cc1cccc(-n2cccn2)c1)C(=O)CCc1nnc(C2CCCCC2)o1	16.9µM*	-4.2%	?	11.5%	.
COc1ccc(S(=O)(=O)N(CCc2ccccc2)CC(=O)Nc2cc(Cl)ccc2C)cc1	-3.0%	.	.	.	-5.3%
Cc1ccccc1CNC(=O)Nc1ccc(Cl)cc1	-18.0%	.	?	?	.
Cc1c(C)c2ccc(OCC(=O)c3ccccc3)cc2oc1=O	?	.	3.55µM*	2.24µM*	.
CCCn1c(C)cc(C(=O)COc2ncnc3sccc23)c1C	8.49µM*	1.3%	2.24µM*	2.82µM*	11.2µM*
C[C@@H](NC(=O)[C@@H]1Cc2ccccc2CN1)C(=O)Nc1ccc2c(c1)OCCO2	21.3µM*	.	27.2%	29.7%	.
c1ccc2sc(N3CCOCC3)nc2c1	?	-7.2%	?	?	?
Cc1ccc(C(=O)Nc2ccc3c(c2)OCO3)cc1Cl	2.39µM*	.	2.51µM*	0.891µM*	.
CCn1c(C)nc2cc(C(=O)NNC(=O)c3ccc(C)cc3)ccc21	?	.	?	26.4%	.
Cc1nc(-c2cccc(NC(=O)c3ccc(Br)o3)c2)cs1	?	.	-2.1%	12.4%	.
COc1ccc(NC(=O)c2ccc3c(c2)OCO3)cc1[N+](=O)[O-]	?	1.7%	3.16µM*	2.82µM*	?
